Results on 84 molecules are retold here after paper PMC4336329 (PLoS ONE, 2015).

Out of some 310,000 compounds screened, about 14,000 (4.5%) showed an effect of 50% or more. Effects have a minus sign here. The entries come from a sample that favours strong results as a whole.
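Further: peak tail current of the secondary pulse compared with the same well before compound.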

The test deals with human ether-à-go-go-related gene (hERG) potassium channel (human, UniProt Q12809). Put plainly: primary screen, population patch clamp on CHO cells stably expressing hERG; higher = less effect of the substance.
Chain of human ether-à-go-go-related gene (hERG) potassium channel (Q12809 whole entry, looked up): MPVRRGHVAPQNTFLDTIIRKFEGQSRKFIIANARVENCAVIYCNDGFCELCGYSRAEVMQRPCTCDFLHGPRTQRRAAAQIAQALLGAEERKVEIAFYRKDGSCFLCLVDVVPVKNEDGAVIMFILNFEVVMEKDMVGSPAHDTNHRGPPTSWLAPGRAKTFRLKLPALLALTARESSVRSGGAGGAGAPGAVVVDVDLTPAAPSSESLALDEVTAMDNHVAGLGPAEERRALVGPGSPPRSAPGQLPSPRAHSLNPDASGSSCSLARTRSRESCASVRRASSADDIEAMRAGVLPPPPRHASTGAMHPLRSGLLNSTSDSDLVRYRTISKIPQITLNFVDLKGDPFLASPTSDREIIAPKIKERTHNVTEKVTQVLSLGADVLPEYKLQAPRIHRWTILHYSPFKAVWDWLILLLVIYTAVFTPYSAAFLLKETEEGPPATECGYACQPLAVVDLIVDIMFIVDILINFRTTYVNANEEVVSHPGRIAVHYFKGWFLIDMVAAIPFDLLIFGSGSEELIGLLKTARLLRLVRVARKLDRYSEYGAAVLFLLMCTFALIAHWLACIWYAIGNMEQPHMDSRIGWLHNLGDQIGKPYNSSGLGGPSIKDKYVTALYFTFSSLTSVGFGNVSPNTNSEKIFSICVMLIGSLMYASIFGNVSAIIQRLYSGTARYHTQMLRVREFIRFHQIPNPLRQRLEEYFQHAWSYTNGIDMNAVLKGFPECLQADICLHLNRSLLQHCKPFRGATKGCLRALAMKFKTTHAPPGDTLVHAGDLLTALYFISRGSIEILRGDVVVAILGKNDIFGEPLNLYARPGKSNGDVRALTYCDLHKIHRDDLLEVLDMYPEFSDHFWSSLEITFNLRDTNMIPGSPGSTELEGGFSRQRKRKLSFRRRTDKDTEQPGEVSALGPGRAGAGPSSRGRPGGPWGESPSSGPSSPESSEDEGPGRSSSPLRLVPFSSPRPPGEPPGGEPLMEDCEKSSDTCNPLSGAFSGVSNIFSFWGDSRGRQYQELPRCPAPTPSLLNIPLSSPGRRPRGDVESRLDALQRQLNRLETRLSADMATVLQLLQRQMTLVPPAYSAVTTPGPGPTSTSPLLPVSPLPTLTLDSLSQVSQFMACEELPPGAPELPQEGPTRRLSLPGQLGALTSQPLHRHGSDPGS
Take `COc1ccc(C2=NC(=O)NC2c2ccc(OC)cc2)cc1` (stereo not drawn): the “hERG current change (%, negative = inhibition) at 10uM” value is reported as -29.4%. The result for `Cc1ccnc(NC(=O)CCC(=O)N(CC(=O)NC(C)(C)C)c2ccc3c(c2)OCCO3)c1` reads 17.8%; that for `Cc1nc2nc[nH]n2c(=O)c1CCOC(=O)c1ccccc1F`, 20.7%. The result for `CN1CCCC(OC(=O)c2ccc(S(=O)(=O)N(C)C)cc2)C1.Cl` (stereo not drawn) reads 8.58%; that for `Cc1cc(NCCCn2ccnc2)n2nc(C)c(-c3ccccc3)c2n1`, -72.8%; that for `Cc1cc(C)n2cc(-c3ccc(Cl)cc3)c(C(=O)O)c2n1`, -50.9%. With `CCOCCCn1c(SCc2nc3ccccc3s2)nc2ccccc2c1=O`, the “hERG current change (%, negative = inhibition) at 10uM” value worked out at -2.07%. The result for `CCOC(=O)CSC1=NC(=O)/C(=C\c2ccc(OC(C)=O)cc2)S1` reads 13.1%; that for `CCN1CCN(C(=O)CCc2nnc(CCCCc3ccccc3)o2)[C@@H](C)C1=O`, 16.5%; that for `COc1cccc(OCc2cc(C(=O)NCCN3CCCCC3CO)no2)c1` (stereo not drawn), 2.5%. Next, `Cc1c(Br)cc(C(=O)N2CCCC2)c(C)c1C`: 0.525%; `COC(=O)COc1ccc2cccc(-n3cnnn3)c2c1`: 12.5%. The result for `O=C(O)CN(Cc1ccco1)S(=O)(=O)c1ccccc1` reads 11.6%; that for `CN(Cc1ccc(Cl)cc1)C(=O)c1ccc(S(=O)(=O)NCc2ccco2)cc1`, -51.8%. `Cc1cc2nc(C)n(CCCNC(=O)Nc3ccc(F)cc3)c2cc1C`: the “hERG current change (%, negative = inhibition) at 10uM” value was found to be -49.9%. As for `COc1cccc(C(=O)NCC(=O)OCC(=O)c2ccccc2)c1`, the “hERG current change (%, negative = inhibition) at 10uM” value is on record as 2.59%. Next, `COc1cccc(N2CCN(C(=O)c3ccc(CS(=O)c4ccccc4Cl)o3)CC2)c1` (stereo not drawn): -30.8%.

On to `O=C(Nc1ccc(Cl)cn1)c1cccc(S(=O)(=O)N2CCCC2)c1`, for which the “hERG current change (%, negative = inhibition) at 10uM” value is listed as -50.9%.

As for `CCC(=O)c1ccc(OCC(O)Cn2nc(C)c(Br)c2C)cc1` (stereo not drawn), the “hERG current change (%, negative = inhibition) at 10uM” value is reported as -97.8%. For `O=C(Cc1csc(NC(=O)c2ccc(F)cc2)n1)NO`, the “hERG current change (%, negative = inhibition) at 10uM” value was -3.56%. Regarding `O=c1[nH]c2ccccc2n1CCCN1CCC(n2c(=O)[nH]c3cc(Cl)ccc32)CC1`, the “hERG current change (%, negative = inhibition) at 10uM” value was -65.5%. Regarding `C/C(Cn1nc([N+](=O)[O-])cc1C)=N\NC(=O)COc1c(Cl)cc(Cl)cc1Cl`, the “hERG current change (%, negative = inhibition) at 10uM” value is reported as -68%. With `O=c1[nH]ncn1-c1cccc(C(F)(F)F)c1`, the “hERG current change (%, negative = inhibition) at 10uM” value turned out to be 10.8%. The result for `COc1ccc(C(=O)N(C)CCCC2CCCC2)cc1OC1CCN(C(C)=O)CC1` reads -32.2%.

Take `COc1ccc(N2CCN(C(=O)COc3ccc4c(C)cc(=O)oc4c3)CC2)cc1`: the “hERG current change (%, negative = inhibition) at 10uM” value was determined as -16.5%. The result for `COc1ccc2c(c1)c(=O)c(C(=O)c1ccccc1)cn2Cc1ccc(C)cc1` reads -75%. For `COc1ccccc1-c1ccc(C(=O)O)o1`, the “hERG current change (%, negative = inhibition) at 10uM” value is 7.06%.

Take `CCCOc1ccc(NC(=O)CC2C(=O)N(CC)C(=S)N2CCNC(C)=O)cc1` (stereo not drawn): the “hERG current change (%, negative = inhibition) at 10uM” value is -11.5%. The result for `CC(=O)O/N=C(/c1nonc1N)N1CCN(c2ccc([N+](=O)[O-])cc2Cl)CC1` reads -33.9%; that for `CSc1ccc(C(=O)C2CCCN(C(=O)CCCn3cncn3)C2)cc1` (stereo not drawn), -40.5%. The result for `CCOc1ccc2oc(C(=O)NC(C)(C)CC)c(C)c2c1` reads -3%; that for `CCc1ccc(OCC(=O)O/N=C(\N)Cc2ccc([N+](=O)[O-])cc2)cc1`, -53.9%; that for `O=C(c1ccccc1)c1ccc(OCC(O)CN2CCOCC2)cc1` (stereo not drawn), -10.8%. Next, `O=C(NNc1ccnc2cc(Cl)ccc12)C1CCCCC1`: 16.1%. Take `CCCCCc1ccc(OCCC[n+]2ccccc2)c(CCCCC)c1.[Cl-]`: the “hERG current change (%, negative = inhibition) at 10uM” value is reported as -75.7%. Next, `Cc1nc(CCNC(=O)Cc2ccc(F)cc2)cs1`: 18.9%. Regarding `COc1ccc(C2CC(c3cccs3)=NN2c2ccc(F)cc2)cc1OC` (stereo not drawn), the “hERG current change (%, negative = inhibition) at 10uM” value is 26.6%.

With `c1ccc(-c2nnc3ccc(N4CCCC4)nn23)cc1`, the “hERG current change (%, negative = inhibition) at 10uM” value was 7.51%. The result for `Cc1cccc(C)c1NC(=O)NNC(=O)c1cc(C(C)(C)C)nn1Cc1ccccc1` reads 0.818%; that for `CCCC(C)C1(CC)C(=O)NC(=O)N=C1N` (stereo not drawn), -76.5%.

Turning to `CC1(C)Cc2c(sc3c2C(=O)N(c2ccccc2)C2=NCCN23)CS1.Cl`, the “hERG current change (%, negative = inhibition) at 10uM” value was -5.58%.

Take `Cl.O=C(O)c1ccc(CNCc2ccccc2F)cc1`: the “hERG current change (%, negative = inhibition) at 10uM” value was 5.98%. As to `Cc1cc(C)n(-c2nc3ccccc3c(=O)n2OCCOc2ccccc2)n1`, the “hERG current change (%, negative = inhibition) at 10uM” value turned out to be -1.88%. Consider `CCOC(=O)C(C)n1nc(-c2ccccc2)c2ccccc2c1=O` (stereo not drawn), for which the “hERG current change (%, negative = inhibition) at 10uM” value is 15.9%.

On to `O=S(=O)(c1cccs1)N1CN(Cc2ccc(Cl)cc2)c2nc3ccccc3nc21`, for which the “hERG current change (%, negative = inhibition) at 10uM” value is reported as 3.75%. The result for `Cl.O=C(COc1ccc(Cl)cc1)N1CCN(Cc2ccc3c(c2)OCO3)CC1` reads -48.2%; that for `COc1ccc(N2CCN(Cc3nc(N)nc(Nc4ccccc4OC)n3)CC2)cc1`, -62%. With `CCOC(=O)c1ccc(OCCOc2ccccc2C)cc1`, the “hERG current change (%, negative = inhibition) at 10uM” value is listed as 24%.

Turning to `O=C1c2ccccc2S(=O)(=O)c2cc(C(=O)N3CCCC3)ccc21`, the “hERG current change (%, negative = inhibition) at 10uM” value was -1.93%.

On to `CC(O)CCc1ccc(O)cc1` (stereo not drawn), for which the “hERG current change (%, negative = inhibition) at 10uM” value is 11.7%. Next, `CC(=O)N1CN2CN(C(C)=O)CC(C(=O)c3ccccc3)(C2)C1`: 11%; `COc1ccc(NC(=O)CN(C)C(=O)c2ccc3c(c2)NC(=O)CS3)cc1`: -10.2%. `COc1ccc(CCNCc2c(-c3ccccc3)n(C)c3ccccc23)cc1.O=C(O)C(=O)O`: the “hERG current change (%, negative = inhibition) at 10uM” value is listed as -52.3%. Regarding `COc1ccc(-c2c3c(=O)n(C)c(=O)n(C)c3cn2NC(C)=O)cc1`, the “hERG current change (%, negative = inhibition) at 10uM” value turned out to be 12.2%. For `OCCC1CN(Cc2cccs2)CCN1Cc1ccccc1` (stereo not drawn), the “hERG current change (%, negative = inhibition) at 10uM” value came to -20.9%. Consider `CCCCCCCOC(=O)C1=C(C)Nc2ncnn2C1c1cccs1` (stereo not drawn), for which the “hERG current change (%, negative = inhibition) at 10uM” value is on record as -0.122%.

As for `O=c1[nH]c2ccccc2n1C1CCCCC1`, the “hERG current change (%, negative = inhibition) at 10uM” value is recorded as -5.49%.

In the case of `CC(=O)N1c2ccccc2C(C)(C)C2CCC(C)CC21` (stereo not drawn), the “hERG current change (%, negative = inhibition) at 10uM” value is reported as -8.9%. For the molecule `OCC1(CCCc2ccccc2)CCN(Cc2cc(F)ccc2F)CC1`, the “hERG current change (%, negative = inhibition) at 10uM” value was -69.5%.

Regarding `Cc1nc2ccc(N)cc2c(=O)n1Cc1ccc(Cl)cc1`, the “hERG current change (%, negative = inhibition) at 10uM” value was -11.4%. In the case of `O=C(NCCc1csc(-c2ccccc2)n1)c1ccccc1F`, the “hERG current change (%, negative = inhibition) at 10uM” value was -49.5%. For `COc1cc(OC)cc(C(=O)OCC(=O)Nc2ccc(F)cc2F)c1`, the “hERG current change (%, negative = inhibition) at 10uM” value is reported as 4.34%. For `CC(C)CCNC1=CC(=O)CC(c2ccccc2)C1` (stereo not drawn), the “hERG current change (%, negative = inhibition) at 10uM” value is recorded as -33.2%. On to `NS(=O)(=O)c1ccc(CCNC(=O)COC(=O)CCSc2ccc(Cl)cc2)cc1`, for which the “hERG current change (%, negative = inhibition) at 10uM” value is -18.5%. As for `COc1ccc(-c2ccc(CNCCCN3CCOCC3)o2)cc1Cl.Cl`, the “hERG current change (%, negative = inhibition) at 10uM” value is reported as 6.83%.

As for `CS(=O)(=O)Cc1ccc(C(=O)N2CCCC2c2cccs2)cc1` (stereo not drawn), the “hERG current change (%, negative = inhibition) at 10uM” value was 16.9%. Next, `CC(C)C(NC(=O)OCc1ccccc1)C(=O)OCC(=O)N1CCCCC1` (stereo not drawn): -7.36%; `COc1ccc(CN2CCN(Cc3cn(C)nc3-c3ccccc3)CC2CCO)c(C)c1C` (stereo not drawn): -72.4%. On to `O=C(Nc1ccccc1Cl)N1CCN(c2ccc3nnc(-c4ccc(F)cc4)n3n2)CC1`, for which the “hERG current change (%, negative = inhibition) at 10uM” value was -42.1%. The result for `Cc1ccccc1-n1cc(CNCc2c(C(=O)N(C)C)nc3ccc(Cl)cn23)cn1` reads -7.4%; that for `CN(CC1CCCN(CCc2ccc(Cl)cc2)C1)C(=O)c1ccco1` (stereo not drawn), -25.5%.

On to `COc1ccc(/C=C/C(=O)NCCc2nc3ccccc3[nH]2)cc1`, for which the “hERG current change (%, negative = inhibition) at 10uM” value is given as 26.4%. For `O=C(O)c1ccc(N/N=C/c2ccc(-c3cccc(Cl)c3)o2)cc1`, the “hERG current change (%, negative = inhibition) at 10uM” value is 8.51%.

Regarding `CCOc1ccccc1C1CC(c2cccc(NS(C)(=O)=O)c2)=NN1C(=O)c1ccccc1` (stereo not drawn), the “hERG current change (%, negative = inhibition) at 10uM” value is -38.1%. Next, `CN(CCc1ccccn1)C(=O)Nc1ccc(Cl)cc1`: 6.31%; `Cc1nc(-c2ccc(F)cc2)c(CC(=O)Nc2cccc(S(=O)(=O)N3CCOCC3)c2)s1`: -15.8%. On to `Cc1ccc(CNC(=O)CCSCCC(=O)NCc2ccc(C)cc2)cc1`, for which the “hERG current change (%, negative = inhibition) at 10uM” value is recorded as 7.08%. The result for `c1ccc(C2=Nc3cccnc3C(c3ccccc3)=NN2)cc1` reads 15.9%; that for `S=c1[nH]nc(-c2ccc3ccccc3n2)o1`, 17.2%; that for `O=C(Nc1ccccc1)N1CCN(Cc2ccc(Cl)cc2)CC1`, -33.8%.

`CC1CCN(C(=O)C2CCN(CCCc3ccccc3)CC2)CC1.O=C(O)C(=O)O`: the “hERG current change (%, negative = inhibition) at 10uM” value is reported as -62.3%. Next, `O=C(c1ccc2c3c(cccc13)CC2)C1CCCN(Cc2ccc(OCCO)cc2)C1` (stereo not drawn): -70.4%; `COc1ccc(N2CCN(C(=O)c3ccc(CS(=O)(=O)c4ccccc4C)o3)CC2)cc1`: -21.5%; `CC(C)c1ccc(S(=O)(=O)N2CCC(C(=O)NCC3(N(C)C)CCCCC3)CC2)cc1`: -54.4%.
